Reference: PubChem BioAssay
Active and inactive are the calls of the source. No rule for the calls is given here.

test: modulators of glucocorticoid suppression of NF-kB, cell-based, luciferase, IL-1B stimulus, dexamethasone (AID 624486); conditions: NF-kB luciferase reporter, IL-1B + dexamethasone, luminescence; percent of negative control (+Dex): actives lie on both sides, concentration not given here; z-score: measured here: IL-1B alone, no Dex;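 as to percent of negative control (+Dex): 100% = mean signal of vehicle control wells on the plate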

| Structure (SMILES) | percent of negative control (+Dex) | z-score |
| --- | --- | --- |
| Cc1cccc(Nc2ncc(-c3ccccc3)o2)c1 | 272% (active) | 15.2 |
| NC(=O)c1cccc(Nc2nccc(Nc3cccc4[nH]ncc34)n2)c1 | 95.5% (inactive) | 0.725 |
| CS(=O)(=O)CCNCc1ccoc1-c1ccc2ncnc(Nc3ccc(OCc4ccccc4)cc3)c2c1 | 80% (inactive) | -0.675 |
| NC(=O)c1cc(-c2ccc(F)cc2)cc(-c2ccncc2)c1N | 92.5% (inactive) | 0.27 |
| CCS(=O)(=O)c1ccc(OC)c(Nc2ncc(-c3cccc(C(C)=O)c3)o2)c1 | 87% (inactive) | 0.415 |
| COc1cc2ncn(-c3cc(OCc4ccccc4Cl)c(C(N)=O)s3)c2cc1OC | 112% (inactive) | 0.395 |
| COc1cccc(-n2ncc3c(N/N=C/c4ccc(S(C)(=O)=O)cc4)ncnc32)c1 | 136% (active) | 0.965 |
| Nc1nonc1-c1nc2cnccc2n1C1CC1 | 45% (active) | -5.63 |
| NC(=O)c1sc(-n2cnc3ccccc32)cc1OCc1ccccc1Br | 101% (inactive) | 0.185 |
| COC(=O)Nc1nc2ccc(Sc3ccc(NC(=O)Nc4cc(C(F)(F)F)ccc4F)cc3)cc2[nH]1 | 96.5% (inactive) | -0.175 |
| COc1cc2ncn(-c3cc(OCCc4ccccc4)c(C(N)=O)s3)c2cc1OC | 95% (inactive) | 0.89 |
| COc1cccc(Nc2nccc(-c3cnn4ncccc34)n2)c1 | 3% (active) | -9.21 |
| CS(=O)(=O)CCNCc1coc(-c2ccc3ncnc(Nc4ccc(OCc5ccccc5)cc4)c3c2)c1 | 90% (inactive) | -0.13 |
| NC(=O)Cc1ccccc1Oc1nccc(-c2c(-c3ccc(F)cc3)ncn2C2CCNCC2)n1 | 105% (inactive) | 0.475 |
| O=C(Nc1ccc(Oc2ccc3nc(NC(=O)c4ccco4)[nH]c3c2)cc1)Nc1cc(C(F)(F)F)ccc1F | 81.5% (inactive) | -2.38 |

test: kinase inhibitors altering Pseudomonas killing of worms, whole organism (AID 651566);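 also: tested at 14 µM; sign flipped so higher z means a lower ratio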; conditions: C. elegans killed by P. aeruginosa, survival ratio

| Structure (SMILES) | z-score |
| --- | --- |
| Cc1cccc(Nc2ncc(-c3ccccc3)o2)c1 | -1.25 (inactive) |
| NC(=O)c1cccc(Nc2nccc(Nc3cccc4[nH]ncc34)n2)c1 | -0.905 (inactive) |
| CS(=O)(=O)CCNCc1ccoc1-c1ccc2ncnc(Nc3ccc(OCc4ccccc4)cc3)c2c1 | 0.33 (inactive) |
| NC(=O)c1cc(-c2ccc(F)cc2)cc(-c2ccncc2)c1N | 0.64 (inactive) |
| CCS(=O)(=O)c1ccc(OC)c(Nc2ncc(-c3cccc(C(C)=O)c3)o2)c1 | 0.56 (inactive) |
| COc1cc2ncn(-c3cc(OCc4ccccc4Cl)c(C(N)=O)s3)c2cc1OC | -0.73 (inactive) |
| COc1cccc(-n2ncc3c(N/N=C/c4ccc(S(C)(=O)=O)cc4)ncnc32)c1 | -1.31 (inactive) |
| Nc1nonc1-c1nc2cnccc2n1C1CC1 | -0.345 (inactive) |
| NC(=O)c1sc(-n2cnc3ccccc32)cc1OCc1ccccc1Br | -0.075 (inactive) |
| COC(=O)Nc1nc2ccc(Sc3ccc(NC(=O)Nc4cc(C(F)(F)F)ccc4F)cc3)cc2[nH]1 | -0.56 (inactive) |
| COc1cc2ncn(-c3cc(OCCc4ccccc4)c(C(N)=O)s3)c2cc1OC | -0.32 (inactive) |
| COc1cccc(Nc2nccc(-c3cnn4ncccc34)n2)c1 | 0.695 (inactive) |
| CS(=O)(=O)CCNCc1coc(-c2ccc3ncnc(Nc4ccc(OCc5ccccc5)cc4)c3c2)c1 | -0.225 (inactive) |
| NC(=O)Cc1ccccc1Oc1nccc(-c2c(-c3ccc(F)cc3)ncn2C2CCNCC2)n1 | -0.78 (inactive) |
| O=C(Nc1ccc(Oc2ccc3nc(NC(=O)c4ccco4)[nH]c3c2)cc1)Nc1cc(C(F)(F)F)ccc1F | -0.605 (inactive) |

test: activators of macrophage pro-inflammatory response, cell-based, murine, luminescence (AID 652131); conditions: murine macrophage pro-inflammatory reporter, stronger effect = higher value

| Structure (SMILES) | z-score |
| --- | --- |
| Cc1cccc(Nc2ncc(-c3ccccc3)o2)c1 | 1.33 (inactive) |
| NC(=O)c1cccc(Nc2nccc(Nc3cccc4[nH]ncc34)n2)c1 | 1.14 (inactive) |
| CS(=O)(=O)CCNCc1ccoc1-c1ccc2ncnc(Nc3ccc(OCc4ccccc4)cc3)c2c1 | 3.01 (inactive) |
| NC(=O)c1cc(-c2ccc(F)cc2)cc(-c2ccncc2)c1N | -0.928 (inactive) |
| CCS(=O)(=O)c1ccc(OC)c(Nc2ncc(-c3cccc(C(C)=O)c3)o2)c1 | -0.091 (inactive) |
| COc1cc2ncn(-c3cc(OCc4ccccc4Cl)c(C(N)=O)s3)c2cc1OC | -0.517 (inactive) |
| COc1cccc(-n2ncc3c(N/N=C/c4ccc(S(C)(=O)=O)cc4)ncnc32)c1 | -0.723 (inactive) |
| Nc1nonc1-c1nc2cnccc2n1C1CC1 | -0.857 (inactive) |
| NC(=O)c1sc(-n2cnc3ccccc32)cc1OCc1ccccc1Br | 0.164 (inactive) |
| COC(=O)Nc1nc2ccc(Sc3ccc(NC(=O)Nc4cc(C(F)(F)F)ccc4F)cc3)cc2[nH]1 | 1.3 (inactive) |
| COc1cc2ncn(-c3cc(OCCc4ccccc4)c(C(N)=O)s3)c2cc1OC | 0.419 (inactive) |
| COc1cccc(Nc2nccc(-c3cnn4ncccc34)n2)c1 | -1.68 (inactive) |
| CS(=O)(=O)CCNCc1coc(-c2ccc3ncnc(Nc4ccc(OCc5ccccc5)cc4)c3c2)c1 | 2.75 (inactive) |
| NC(=O)Cc1ccccc1Oc1nccc(-c2c(-c3ccc(F)cc3)ncn2C2CCNCC2)n1 | 0.598 (inactive) |
| O=C(Nc1ccc(Oc2ccc3nc(NC(=O)c4ccco4)[nH]c3c2)cc1)Nc1cc(C(F)(F)F)ccc1F | -0.544 (inactive) |
